Test results taken from PubChem BioAssay.
A number with no mark means an inactive call. Calls of active or inactive are those of the source.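 The calls were made as follows: active = growth inhibition above 50% at the single 2 µM test dose, taken to imply half-maximal potency below 2 µM; inactive = the rest.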

Assay: antimalarial activity against Dd2 strain (AID 2302);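 also: 0% = DMSO untreated growth and 100% = chloroquine plus artemisinin killed control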
Conditions: P. falciparum Dd2 in RBCs, LDH growth readout, 72 h; at 2 µM; hits give high values

Compound | growth inhibition
CCOC(=O)C(CO)NC(=O)c1ccc([N+](=O)[O-])o1 (stereo not given) | 2%
COc1ccc2nccc([C@@H](O)CN3CCC(NC(=O)c4cc5ccccc5[nH]4)CC3)c2c1 | 55% (active)
COc1ccc(-c2cccc(NC(=O)c3ccc(C#N)cc3)c2)cc1CN1CCCN(C)CC1 | 89% (active)
Cc1nccc2c(NC(=O)N[C@@H]3CCN(c4ncc(C(F)(F)F)cc4Br)C3)cccc12 | 27%
CN(C)CCOC(=O)C1(O)CCC2CC1C2(C)C (stereo not given) | -5%
c1cncc(CCNCc2ccc(-c3cccc(-c4nc5ccccc5[nH]4)c3)cc2)c1 | 99% (active)
O=C(Cn1c(=O)cnc2ccccc21)Nc1cccc(C(=O)Nc2cccc(C(F)(F)F)c2)c1 | 66% (active)
COc1cc(Nc2nccc(N3CCC(NC(=O)c4cc5ccccc5s4)C3)n2)cc(OC)c1OC (stereo not given) | 50% (active)
COc1ccc2ncc(C#N)c(CCN3CCC(NCc4ccc5c(c4)OCCO5)CC3)c2c1 | 31%
COc1ccc(-c2cncc3ccc(C(=O)NCc4ccncc4)nc23)cc1 | 98% (active)
CC(C)(C)c1ccc(-c2ccccc2CNC(=O)c2cccc(O)c2)cc1 | 88% (active)
COc1ccc2nccc([C@@H](O)CN3CCC(NCc4cc5cc([N+](=O)[O-])ccc5[nH]4)CC3)c2c1 | 57% (active)
COc1ccc(C=NNc2cc(C)nc3ccccc23)cc1OC | 8%
Cc1cc(C(=O)NCc2ccc(-c3c(C)noc3C)cc2)n(-c2ccc(Cl)cc2)n1 | 98% (active)
O=C(Nc1cccc(CN2CCCN(Cc3ccc(O)cc3)CC2)c1)c1ccc(-c2ccccc2)cc1 | 93% (active)
